Assay [1] in a line: compound effects on lung adenocarcinoma cell viability – A549, calcein-AM fluorescence, 48 h, basal, profiling panel (AID 1162). The note with it: higher = more signal.
Assay [2] can be described thus: compound effects on differentiated 3T3-L1 adipocyte viability – cell-based, 3T3-L1 adipocytes, calcein-AM fluorescence, 48 h, basal, profiling panel (AID 1163). The settings on record: 3T3-L1 adipocytes viability, higher = more signal.
A short description of assay [3]: compound effects on hepatocellular carcinoma cell viability – HepG2, calcein-AM fluorescence, 48 h, basal, profiling panel (AID 1164). The note with it: higher = more signal.
Assay [4] is described as follows: compound effects on multiple myeloma cell viability – MM1S, calcein-AM fluorescence, 48 h, basal, profiling panel (AID 1165).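 Also: viability of MM1S multiple myeloma cells under basal unstimulated conditions.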 The settings on record: higher = more signal.
Assay [5] is described as follows: calcein-AM signal in unstimulated myeloma cells – cell-based, calcein-AM fluorescence, 48 h, PK04 Diversity Set, profiling panel (AID 1166).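 Also: cells grown under basal conditions without added stimulus.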 The note with it: RPMI8226 myeloma viability, higher = more signal.
A short description of assay [6]: JC-1 mitochondrial signal, unstimulated HepG2 cells – cell-based, JC-1 fluorescence, 24 h, 100 nL compound, profiling panel (AID 1167). The note with it: HepG2 mitochondrial potential, higher = more signal.
Assay [7] in a line: JC-1 mitochondrial signal, unstimulated adipocytes – cell-based, JC-1 fluorescence, 3T3-L1 adipocytes, 24 h, 100 nL compound, profiling panel (AID 1168). The note with it: JC-1 mitochondrial fluorescence, higher = more signal, called active from +8 up or from −8 down.
Assay [8] in a line: JC-1 mitochondrial signal, unstimulated myeloma cells – cell-based, JC-1 fluorescence, RPMI8226, 24 h, 100 nL compound, profiling panel (AID 1169). The note with it: JC-1 mitochondrial potential fluorescence, higher = more signal.
Assay [9] can be described thus: JC-1 mitochondrial signal, unstimulated MM1S myeloma – cell-based, JC-1 fluorescence, 24 h, 100 nL compound, profiling panel (AID 1170). The note with it: MM1S mitochondrial potential, higher = more signal.
A short description of assay [10]: resazurin metabolic signal in A549 cells – cell-based, resazurin fluorescence, 24 h, PK04 Diversity Set, profiling panel (AID 1171). The settings on record: A549 viability, higher = more signal, called active from +8 up or from −8 down.

Molecules are shown by their SMILES. The source made the active and inactive calls.
Also: test concentration not given here.

In the case of `O=C1C2C=CC(C(O)c3ccc([N+](=O)[O-])cc3)N(Nc3ccc([N+](=O)[O-])cc3)C2C(=O)N1c1ccccc1` (stereo not given), the z-score in assay [1] is -0.682; in assay [2], -1.1; in assay [3] it was 0.0069; in [4], -0.0432; in [5] it was -1.81; in assay [6], -2.27. Besides, the z-score in assay [7] was -2.73 (inactive); in [8] it was -1.01; in assay [9] it was -1.48; in [10], -0.402 (inactive).

For the compound `CC(CCN1CCc2nc(-c3ccccc3)c(-c3ccccc3)cc2C1)=NO[C@H](C)c1cn([C@@H]2COC[C@H]2O)nn1`, the z-score in assay [1] was 1.9; in assay [2], 0.183; in assay [3], 1.2; in [4], 0.259; in assay [5] it was -0.283; in assay [6] it was 1.34. Besides, the z-score in assay [7] is -0.673 (inactive); in assay [8], -0.291; in assay [9], -0.381; in assay [10], -0.579 (inactive).

Turning to `COC(=O)[C@H](C)NC(=O)CCC1CC(OC(=O)NCc2ccc3c(c2)OCO3)CC2(CCCC(COC(=O)NCCOc3ccccc3)O2)O1` (stereo not given in full), the z-score in assay [1] was 1.99; in assay [2], 0.714; in [3], 0.748; in assay [4], 0.0937; in assay [5], 0.487; in assay [6], 0.916. The z-score was 1.67 (inactive) in [7], -0.647 in assay [8], -1.09 in [9] and 0.294 (inactive) in assay [10].

For `Cc1ccc(S[C@]2(C(=O)NCC(F)(F)F)CC(=O)N(Cc3ccccc3Cl)[C@@H]2c2ccc(CO)cc2I)cc1`, the z-score was -1.08 in assay [1]; -0.798 in assay [2]; 0.995 in assay [3]; -2.24 in assay [4]; -2.67 in assay [5]; 0.627 in [6]. Moreover, the z-score in assay [7] was -0.541 (inactive); in assay [8], -0.566; in assay [9] it was -1.18; in [10], 0.318 (inactive).

Regarding `COc1ccc(COC(=O)NN=C2C[C@@H](O)[C@@H](O)[C@@H]3[C@@H]4C(=O)N(c5ccc(F)cc5F)C(=O)[C@@H]4CC[C@@H]23)cc1`, the z-score in assay [1] is -0.102; in assay [2], 0.257; in assay [3] it was -0.987; in [4], -0.738; in assay [5], -0.952; in assay [6], 0.556. The z-score in [7] is 0.301 (inactive); in [8], -0.195; in assay [9], 0.627; in assay [10] it was 0.909 (inactive).

Take `C=CCOC(=O)[C@H]1[C@@H]2C(=O)O[C@@H](c3ccccc3)[C@@H](c3ccccc3)N2[C@@H](c2ccc(OCCOC(=O)[C@H]3C[C@H]4C(=O)N[C@@H](Cc5ccccc5)C(=O)N4[C@H]3c3ccc(O)cc3)cc2)[C@]12C(=O)Nc1ccccc12`: the z-score in assay [1] was -0.794; in assay [2] it was 0.689; in assay [3] it was 0.642; in assay [4] it was 0.0505; in assay [5], -0.216; in assay [6] it was -1.47. Further, the z-score was 0.0241 (inactive) in assay [7], -0.287 in assay [8], -0.718 in assay [9] and 1.7 (inactive) in assay [10].

As to `Cc1cc2c(nc1C)CCCN2CC(C)ON=C1[C@H]2CCn3c(=O)n(-c4ccccc4)c(=O)n3[C@H]2[C@H](O)[C@@H]2O[C@H]12` (stereo not given in full), the z-score in assay [1] was -0.457; in assay [2], 0.0888; in [3], -0.56; in assay [4] it was -1.83; in assay [5], -0.0008; in [6] it was -0.788. Further, the z-score was -1.38 (inactive) in assay [7], 0.477 in assay [8], 0.327 in assay [9] and -0.702 (inactive) in assay [10].

For the compound `COc1ccc(COC(=O)NN=C2C[C@@H](O)[C@@H](O)[C@@H]3[C@@H]4C(=O)N(Cc5ccc6c(c5)OCO6)C(=O)[C@@H]4CC[C@@H]23)cc1`, the z-score in assay [1] is 0.378; in assay [2], 1.11; in [3] it was -0.273; in assay [4], -0.652; in assay [5], -0.0219; in assay [6], 0.621. Also, the z-score was 1.04 (inactive) in assay [7], -0.3 in assay [8], -1.61 in assay [9] and 0.0201 (inactive) in assay [10].

As to `C[C@@H](c1ccccc1)N1C(=O)[C@H]2[C@H]3[C@H](O)[C@H](O)CC(=NNC(=O)OCc4ccccc4)[C@H]3CC[C@H]2C1=O`, the z-score in [1] is -0.34; in [2] it was -0.903; in [3] it was -0.208; in assay [4] it was -0.0615; in assay [5] it was 0.127; in assay [6], -1.05. Also, the z-score in [7] was -0.0829 (inactive); in [8] it was 0.502; in assay [9] it was 0.00989; in [10] it was -0.0339 (inactive).

As for `COCCOC(=O)N1C(=O)[C@@]2(c3cc(C#CC4(O)CCCCCC4)ccc31)[C@H](c1ccc(OCCO)cc1)N1[C@H](c3ccccc3)[C@H](c3ccccc3)OC(=O)[C@H]1[C@@H]2C(=O)NC[C@H](O)c1ccccc1`, the z-score is 0.358 in [1]; 1.62 in assay [2]; -0.063 in [3]; -1.25 in assay [4]; -1.84 in assay [5]; -1.67 in assay [6]. The z-score in assay [7] is 0.0493 (inactive); in [8], -0.924; in assay [9] it was -1.47; in [10], 0.702 (inactive).

On to `CC(CCN1CCCCc2nc(C)c(C)cc21)=NOC(C)CN1CCCc2nc(C)c(C)cc21` (stereo not given), for which the z-score was -0.587 in assay [1]; -0.315 in assay [2]; -0.253 in assay [3]; -2.66 in assay [4]; -0.681 in assay [5]; 0.346 in [6]. Moreover, the z-score in assay [7] was -1.7 (inactive); in [8], 0.133; in assay [9] it was -0.269; in assay [10] it was 0.37 (inactive).

Turning to `O=C(NN=C1C[C@@H](O)[C@@H](O)[C@@H]2[C@@H]3C(=O)N(c4cccc(Oc5ccccc5)c4)C(=O)[C@@H]3CC[C@H]12)OCc1ccccc1`, the z-score in assay [1] was -0.207; in assay [2], -0.205; in [3] it was -0.943; in assay [4], 0.693; in [5], -0.363; in [6], 0.559. For the same compound, the z-score in assay [7] is -1.15 (inactive); in assay [8], 0.0901; in assay [9] it was -0.0387; in [10] it was -0.103 (inactive).

Consider `NCCCCCNC(=O)[C@@H]1C[C@@H]2C(=O)N3CCC[C@H]3C(=O)N2[C@@H]1c1cccc(OCCO)c1`, for which the z-score in assay [1] was -0.323; in assay [2] it was 0.571; in assay [3], -0.168; in [4], 0.0689; in assay [5], 0.0959; in [6], -1.5. Moreover, the z-score in assay [7] is -0.812 (inactive); in [8], 0.167; in assay [9] it was 0.543; in assay [10], 0.142 (inactive).

In the case of `O=C1O[C@@H](c2ccccc2)[C@@H](c2ccccc2)N2[C@@H](c3ccc(O)cc3)[C@]3(C(=O)Nc4ccccc43)[C@@H](C(=O)O)[C@H]12`, the z-score in assay [1] is -0.517; in assay [2], 0.875; in assay [3], -0.308; in assay [4] it was -1.33; in assay [5] it was -1.03; in assay [6] it was -0.517. In addition, the z-score was 0.0106 (inactive) in assay [7], -0.934 in [8], -0.536 in [9] and -0.0947 (inactive) in assay [10].
